In article PMC12431657, “Discovery and mechanistic insights of dibenzoylmethane as a broad spectrum inhibitor of coronavirus” (PLOS Pathogens, 2025):
Read-outs that look alike come from different tables or passages of the source. The campaign covered roughly 3,300 compounds. About 95 (3%) showed an effect of 50% or more. Many of the other results were omitted from the sample, so strong results are more common in it than they were.

Test system: HCoV-229E
Design: species or system Huh-7; HTS, protection from HCoV-229E induced cell death, luminescent cell viability (CellCounting-Lite 2.0), inhibition rate
Details: 24 h post infection, 1 h compound pre-incubation, 10 µM, inhibitor

Row | SMILES | 229E Inhibition rate (229E Inhibition rate, 24 h) | 229E Inhibition rate
1 | CC(=O)OC/C1=C\[C@H]2[C@@H](OC(=O)/C=C/c3ccccc3)[C@@H](C)C[C@]2(OC(C)=O)C(=O)/C(C)=C/[C@@H]2[C@H](CC1)C2(C)C [Euphorbia factor L7a] | – | 90.9%
2 | C=C1[C@@H](O)[C@]2(O)OC[C@]34[C@H]2[C@@]2(C)[C@H](O)C(=O)C=C(C)[C@@H]2C[C@H]3OC(=O)[C@H](O)[C@@]14O [Eurycomanone] | – | 53.4%
3 | COc1ccc2c3c1O[C@H]1C[C@@H](O)CC[C@]31CCN(C)C2 [Lycoramine] | – | 33.8%
4 | CCCCCCCCCCCCCCCCC(=O)OC [Methyl heptadecanoate] | – | 20.9%
5 | CC1=CC(=O)[C@@H]2C[C@H]1C2(C)C [Verbenone] | – | 0%
6 | CC/C=C/CC1C(=O)CCC1CC(=O)OC (centres unmarked) [Methyl 2-(3-oxo-2-(pent-2-en-1-yl)cyclopentyl)acetate] | – | 22%
7 | CCCCCC1C(=O)CCC1CC(=O)OC (centres unmarked) [Methyl dihydrojasmonate] | – | 54.7%
8 | C[C@H](O)C(=O)O [L-Lactic acid] | – | 58.1%
9 | CCOC(=O)/C=C/c1ccccc1 [Ethyl cinnamate] | – | 4%
10 | CC1(C)Oc2cc3oc(-c4cc(O)cc(O[C@@H]5OC[C@@H](O)[C@H](O)[C@H]5O)c4)cc3cc2CC1O (some centres unmarked) [Mulberroside C] | – | 0%
11 | COc1ccc(CC(=O)O)cc1 [2-(4-Methoxyphenyl)acetic acid] | – | 0%
12 | Cc1cc(O)cc2c1O[C@](C)(CCC[C@H](C)CCC[C@H](C)CCCC(C)C)CC2 [Delta-Tocopherol] | – | 8.2%
13 | CC(C)C(O)C(=O)O (centres unmarked) [2-Hydroxy-3-methylbutanoic acid] | – | 20.4%
14 | COc1cc(/C=C/C(=O)NCC(O)c2ccc(O)cc2)ccc1O (centres unmarked) [N-Feruloyloctopamine] | – | 7.9%
15 | C[C@@H](O)C(=O)O [D-(-)-Lactic acid (sodium)] | – | 8.1%
16 | C=C1C(=O)O[C@@H]2/C=C(\C)[C@@H](OC(C)=O)C/C=C(\COC(C)=O)C[C@@H](OC(=O)/C(C)=C/CO)[C@@H]12 [Eupalinolide A] | 35.1% | –
17 | O=C(/C=C/c1ccc(O)c(O)c1/C=C/c1ccc(O)c(O)c1)O[C@H](Cc1ccc(O)c(O)c1)C(=O)O [Salvianolic acid A] | – | 17.8%
18 | COc1ccc2cc3[n+](cc2c1OC)CCc1cc2c(cc1-3)OCO2 [Berberine (chloride hydrate)] | 34% | –
19 | COc1cc(CNC(=O)CCCCCCCC(C)C)ccc1O [Homodihydrocapsaicin I] | – | 33%
20 | CC(=O)OC/C1=C/C[C@H]2[C@@H](/C=C(\C)C(=O)[C@@]3(OC(C)=O)C[C@H](C)[C@H](OC(=O)c4ccccc4)[C@@H]3[C@H]1OC(C)=O)C2(C)C [Euphorbia factor L7b] | – | 41.1%
